{
  "source": "PubChem BioAssay AID1273",
  "about": "(Columbia University Molecular Screening Center, 2008)",
  "note": "Out of some 130,000 compounds screened, about 1,200 (0.92%) were called active.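 The calls were made as follows: active = inhibition above the mean plus 3 SD, with well images judged a real hit on visual review (cut at about 60% in these data, passing the limit was not always enough); inconclusive = inhibition over the cutoff but images rejected on review; inactive = inhibition not above the cutoff.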 For the sample, actives were picked, then their nearest neighbours and some compounds at random.",
  "data": [
    {"experiment": "inhibitors of insulin promoter-driven GFP, primary screen, imaging, TRM-6 cells (human fetal islet line), eGFP reporter, cell count (AID 1273;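 as to normalized cell count: cells exposed to compound for 48 h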)", "conditions": "at 2 µM, reporter expression induced with tamoxifen; inhibition: stronger effect = higher value; normalized cell count: measured here: cell count, toxicity", "units": {"normalized cell count": "%"}, "values": [
      {"smiles": "CCCCn1nc(C(=O)Nc2ccc(S(=O)(=O)Nc3ncccn3)cc2)c2ccccc2c1=O", "inhibition": "25% (inactive)", "normalized cell count": 158},
      {"smiles": "CCC1(CC)NC(=O)N(Cc2nc3ccccc3s2)C1=O", "inhibition": "-16.7% (inactive)", "normalized cell count": 127},
      {"smiles": "Cc1cccc(NC(=O)COc2ccccc2C)n1", "inhibition": "-406% (inactive)", "normalized cell count": 56.6},
      {"smiles": "COc1ccccc1C1=Nc2cccc3cccc(c23)N1", "inhibition": "-6.67% (inactive)", "normalized cell count": 113},
      {"smiles": "COC(=O)C(CC(=O)Nc1cc(C)ccc1C)Nc1ccccc1OC", "note": "(centres undefined)", "inhibition": "7.14% (inactive)", "normalized cell count": 131},
      {"smiles": "Cc1nn(-c2ccccc2)c(Cl)c1/C=C/C(=O)c1ccc(O)cc1", "inhibition": "-70.4% (inactive)", "normalized cell count": 111},
      {"smiles": "CN(C)C=NC(=O)c1cccn1-c1ncc(C(F)(F)F)cc1Cl", "inhibition": "31.2% (inactive)", "normalized cell count": 84.7},
      {"smiles": "CCOc1ccc(CCNC(=O)CSc2cc(=O)n(C)c3ccc(Cl)cc23)cc1OCC", "inhibition": "-11.8% (inactive)", "normalized cell count": 144},
      {"smiles": "Cc1ccc(S(=O)(=O)N(C)C)cc1NC(=O)COC(=O)C1COc2ccccc2O1", "note": "(centres undefined)", "inhibition": "-44.4% (inactive)", "normalized cell count": 51.1},
      {"smiles": "COCCNC(=O)COc1ccccc1C", "inhibition": "20.8% (inactive)", "normalized cell count": 112},
      {"smiles": "C=CCNC(=O)COC(=O)CNC(=O)c1cc(Cl)cc([N+](=O)[O-])c1", "inhibition": "83.3% (active)", "normalized cell count": 37},
      {"smiles": "CCc1ccc(/C=C2\\SC(N3CCOCC3)=NC2=O)cc1", "inhibition": "16.7% (inactive)", "normalized cell count": 199},
      {"smiles": "Fc1ccccc1/C=C1\\CCCC2=C1Nc1ncnn1C2c1ccccc1F", "note": "(centres undefined)", "inhibition": "86.1% (active)", "normalized cell count": 102},
      {"smiles": "CCOC12CC(C)(C)CC(C)(CC3=C1C(=O)CC(C)(C)C3)C2", "note": "(centres undefined)", "inhibition": "73.7% (active)", "normalized cell count": 4.89},
      {"smiles": "CCSc1nnc(NC(=O)c2ccc(C)cc2)s1", "inhibition": "-38.7% (inactive)", "normalized cell count": 45.1},
      {"smiles": "CC(C)(C)c1cc(=O)n2c(nc3ccccc32)[nH]1", "inhibition": "29.4% (inactive)", "normalized cell count": 245},
      {"smiles": "CCc1nnc(NS(=O)(=O)c2ccc(NC(=S)NC(=O)c3cccs3)cc2)s1", "inhibition": "-11.1% (inactive)", "normalized cell count": 96.4},
      {"smiles": "COc1ccc(N2CCN(C3CC(=O)N(c4ccc5c(c4)OCCO5)C3=O)CC2)cc1", "note": "(centres undefined)", "inhibition": "91.7% (active)", "normalized cell count": 78.3},
      {"smiles": "CCCN(CC(=O)Nc1ccccc1C)C(=O)c1cc(=O)[nH]c2ccccc12", "inhibition": "-38.5% (inactive)", "normalized cell count": 49.2},
      {"smiles": "COc1ccc2oc(=O)c(C(=O)N3CCCC3)cc2c1", "inhibition": "44.4% (inactive)", "normalized cell count": 107},
      {"smiles": "O=c1c(Cl)c(NC2CC2)cnn1-c1ccccc1", "inhibition": "-85% (inactive)", "normalized cell count": 114},
      {"smiles": "O=c1c([N+](=O)[O-])cccn1Cc1ccc(F)cc1Cl", "inhibition": "73.3% (active)", "normalized cell count": 83.1},
      {"smiles": "Cc1cccc(N(C(=O)Cc2cccs2)C(C(=O)NC2CCCC2)c2ccsc2)c1", "note": "(centres undefined)", "inhibition": "-23.3% (inactive)", "normalized cell count": 119},
      {"smiles": "COC(=O)c1ccc(Cc2ccccc2)o1", "inhibition": "92.9% (active)", "normalized cell count": 83.1},
      {"smiles": "CC(OC(=O)CCc1nc(=O)c2ccccc2n1C)C(=O)NCc1ccc2c(c1)OCO2", "note": "(centres undefined)", "inhibition": "-58.8% (inactive)", "normalized cell count": 141},
      {"smiles": "Cc1ccc(OC(=O)c2cc3ccccc3o2)cc1", "inhibition": "-79.3% (inactive)", "normalized cell count": 174},
      {"smiles": "N/C(=N\\OC(=O)/C=C/c1ccccc1)c1ccc(Br)cc1", "inhibition": "14.3% (inactive)", "normalized cell count": 133},
      {"smiles": "C=CCNC(=O)/C(=C\\c1cccc([N+](=O)[O-])c1)NC(=O)c1ccccc1", "inhibition": "-26.7% (inactive)", "normalized cell count": 102},
      {"smiles": "CC(C(=O)NC1CCCC1)N(c1ccc(Oc2ccccc2)cc1)S(C)(=O)=O", "note": "(centres undefined)", "inhibition": "-15.8% (inactive)", "normalized cell count": 67.6},
      {"smiles": "O=C(O)CCCc1ccccc1", "inhibition": "-23.8% (inactive)", "normalized cell count": 97.5},
      {"smiles": "CC(C)(C)SCCNC(=O)c1cccc([N+](=O)[O-])c1", "inhibition": "-42.9% (inactive)", "normalized cell count": 85.5},
      {"smiles": "Cc1ccc(Nc2nnc(SCc3ccccc3)s2)cc1", "inhibition": "100% (active)", "normalized cell count": 9.38},
      {"smiles": "COc1ccc(C(=O)N2CCC(C(=O)Nc3ccc(C)cc3)CC2)cc1", "inhibition": "33.3% (inactive)", "normalized cell count": 85.5},
      {"smiles": "Cc1ccsc1C(=O)N/N=C/c1ccc([N+](=O)[O-])cc1", "inhibition": "6.67% (inactive)", "normalized cell count": 153},
      {"smiles": "Cc1cccc(N(C(=O)c2ccc(CN3CCOCC3)o2)C(C(=O)NC2CCCCC2)c2ccc(F)cc2)c1", "note": "(centres undefined)", "inhibition": "87.5% (active)", "normalized cell count": 98.6},
      {"smiles": "COc1cc(OC)cc(-c2nnc(N(C)C(=O)c3ccncc3)s2)c1", "inhibition": "36.4% (inactive)", "normalized cell count": 156},
      {"smiles": "Cc1cc(NC(=O)CN2C(=O)NC(CCc3ccccc3)C2=O)no1", "note": "(centres undefined)", "inhibition": "60% (inactive)", "normalized cell count": 76},
      {"smiles": "Cc1onc(C(=O)NN)c1C(=O)N1CCN(C(c2ccccc2)c2ccccc2)CC1", "inhibition": "81.8% (active)", "normalized cell count": 29.3},
      {"smiles": "CCCCCN1CC(O)=C(c2nc(-c3ccc(Cl)cc3)cs2)C1=N", "inhibition": "81.1% (active)", "normalized cell count": 67.1},
      {"smiles": "Cc1ccccc1NC(=O)Cn1c(=O)n(CC2CCCO2)c(=O)c2ccccc21", "note": "(centres undefined)", "inhibition": "13.3% (inactive)", "normalized cell count": 106},
      {"smiles": "CCN(CC)CCNC(=O)c1sc2ncn(CC(=O)Nc3ccc(C)c(Cl)c3)c(=O)c2c1C", "inhibition": "-14.3% (inactive)", "normalized cell count": 89.6},
      {"smiles": "CCSC1=NCCN1S(=O)(=O)c1ccc(F)cc1", "inhibition": "7.69% (inactive)", "normalized cell count": 130},
      {"smiles": "CCC(=O)c1cc2c(cc1NC(=O)c1cccs1)OCCO2", "inhibition": "80% (active)", "normalized cell count": 106},
      {"smiles": "COC(=O)C1=C(C)N(c2ccc(Br)cc2)C(=O)/C1=C\\c1ccco1", "inhibition": "25.6% (inactive)", "normalized cell count": 98.3},
      {"smiles": "Cc1nn2c3cc(N4CCOCC4)ccc3nc2c2ccccc12", "inhibition": "-63.5% (inactive)", "normalized cell count": 79.7},
      {"smiles": "C#CCOCCOCCOCCNc1nc(N2CCN(C(=O)[C@H](C(C)C)n3cc(CCO)nn3)CC2)nc(N2CCN(C(=O)[C@H](C(C)C)n3cc(CCO)nn3)CC2)n1", "inhibition": "50% (inactive)", "normalized cell count": 117},
      {"smiles": "Cc1ccccc1N1C(=O)C(Oc2ccc(Cl)cc2)C1CNCC1CCCO1", "note": "(centres undefined)", "inhibition": "-11.8% (inactive)", "normalized cell count": 94.4},
      {"smiles": "O=C(CCN1C(=O)c2ccccc2C1=O)NCCCn1ccnc1", "inhibition": "-16.7% (inactive)", "normalized cell count": 84.2},
      {"smiles": "Brc1ccc(-c2nnc(-c3ccccc3)o2)o1", "inhibition": "19.1% (inactive)", "normalized cell count": 142},
      {"smiles": "O=C(NCC1CCCO1)C(C(=O)c1ccccc1)n1cc(Cl)ccc1=O", "note": "(centres undefined)", "inhibition": "-40% (inactive)", "normalized cell count": 104},
      {"smiles": "CC1Cc2ccccc2N1S(=O)(=O)c1c(N)n(C)c(=O)n(C)c1=O", "note": "(centres undefined)", "inhibition": "-66.7% (inactive)", "normalized cell count": 73.2},
      {"smiles": "CC(=O)c1cc(C#N)c(SCC(=O)C(C)(C)C)nc1C", "inhibition": "65.4% (active)", "normalized cell count": 142},
      {"smiles": "CCc1ccc(NC(=O)c2ccc(Cn3cc([N+](=O)[O-])cn3)cc2)cc1", "inhibition": "6.25% (inactive)", "normalized cell count": 63.8},
      {"smiles": "CCN1CCN(c2ccc([N+](=O)[O-])cc2C(=O)c2ccc(Cl)cc2)CC1", "inhibition": "-83.3% (inactive)", "normalized cell count": 81.5},
      {"smiles": "O=C(O)Cc1ccc(NCc2ccccc2Cl)cc1", "inhibition": "0% (inactive)", "normalized cell count": 111},
      {"smiles": "Cc1c(Br)ccc(NC(=O)COc2ccccc2C(N)=O)c1C", "inhibition": "-5.26% (inactive)", "normalized cell count": 50.7},
      {"smiles": "CCOC(=O)CSc1nc(C)cc2c1C(=O)OC2", "inhibition": "28.6% (inactive)", "normalized cell count": 94.5}
    ]}
  ]
}
